Assay outcomes deposited in PubChem BioAssay by Broad Institute.
Sampled rows, rich in hits. Any-hit rate of the full collection: about 3.1%.
EWS-Fli block: EWS/Fli transcriptional activity inhibition; inhibition, % at 12.6 µM; actives 0.67% (n = 350,000); A673 NR0B1-luciferase reporter, viability-normalised;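 active = mean inhibition of at least 50% after viability correction, with every replicate also passing that limit; inconclusive = mean reaches 50% but only one of two replicates passes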;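 note: firefly luciferase signal divided by Alamar Blue viability fluorescence both relative to DMSO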
PAX8 inh HTS: inhibitors of PAX8 transcriptional activity in RMG-I cells; RMG-I TPO-luciferase reporter, SteadyGlo, 24 h; inhibition, % at 12.6 µM; actives 1.2% (n = 360,000); AID 652154;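 active = mean replicate inhibition at least 60% with every replicate also reaching 60%; inconclusive = only one of the two criteria is met; inactive = mean below 60% and not all replicates reaching 60%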;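 note: luciferase light reporting Pax8 driven TPO promoter activity; plate controls were median of neutral control wells for no effect and mitoxantrone controls for full effect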
INS-1E GSIS act: GLuc luminescence reporter in INS-1E cells, primary screen for activators of glucose-dependent secretion of insulin | INS-1E GLuc reporter insulin secretion, 2-3 h | AID 743287 | activation, % at 16.6 µM | actives 0.61% (n = 370,000);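 active = lowest replicate activation of at least 40%, so every replicate reaches that level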;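 note: 0% = median of neutral control wells and 100% = median of IBMX positive control wells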
Env fusion inh: HIV envelope-mediated fusion inhibition; HeLa-JRFL Env/CEM21 cell fusion, luciferase; inhibition, % at 12.3 µM; actives 1.1% (n = 360,000);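 active = mean replicate inhibition score of at least 50 and every replicate individually at or above 50; inconclusive = only one of the two criteria met; inactive = mean below 50 and not all replicates reaching 50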;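 note: 0% = plate neutral controls and 100% = maraviroc near 300 nM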
miR122 inh: inhibitors of miR-122 in Huh7 cells. Huh7 miR-122 Renilla luciferase sensor, 48 h; neutral wells = 0, positive control = 100. activation (reporter increase), % at 12.5 µM. actives 0.3% (n = 340,000);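 active = mean replicate activation score at least 90 and every replicate individually at or above 90; inconclusive = only one of the two criteria met; inactive = neither criterion met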;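 note: higher luciferase means less miR-122 activity so hits act as miR-122 inhibitors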
C2C12 statin: suppressors of simvastatin-induced myotoxicity in C2C12 myotubes; actives 0.78% (n = 330,000); rescue of ATP level, % at 7.49 µM; ATP luminescence, 48 h; scaled: DMSO 0, geranylgeraniol control 100;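 active = mean ATP rescue above about 67%, or every replicate alone reaching that limit, limit read from the data, passing the limit was not always enough; inconclusive = no clear call, values can overlap the other calls; inactive = mean under the limit and some replicate under it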;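 note: myotubes were challenged with 10 µM simvastatin during compound exposure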
* marks the source's active call; other numbers are inactive results; u = inconclusive; x = no result shown; ! = not confirmed by another sample; [ ] = another dose, or the depositor's remark.

SMILES	EWS-Fli block	PAX8 inh HTS	INS-1E GSIS act	Env fusion inh	miR122 inh	C2C12 statin
COc1ccc(/C=N/N(C(C)=O)c2nc(-c3ccc(C)cc3)cs2)cc1	x	x	146.4*	-32.9	-1.8	3.0
Cc1ccc(S(=O)(=O)N(C)C[C@H]2OCCCC[C@H](C)Oc3ccc(NS(=O)(=O)c4ccc(F)cc4)cc3C(=O)N([C@H](C)CO)C[C@@H]2C)cc1	16.8	80.0*	5.8	-42.0[16.7 µM]	-8.2[16.7 µM]	-7.9
Cc1ccc2[nH]c(=O)c(NC(N)=S)nc2c1	x	x	5.8	-36.6	-3.0	101.1*
O=C(OCc1nnc(-c2ccccc2)o1)c1cc([N+](=O)[O-])ccc1Cl	3.0	-8.2	3.6	19.0	-8.5	4.5
CCn1c(SCC(=O)N2CCN(c3ccccc3)CC2)nnc1-c1cc2cc(Cl)ccc2o1	x	x	x	68.4*	-3.4	-0.5
COc1ccc2c3c([nH]c2c1)[C@H](CO)N(C(=O)Nc1ccccc1F)CC31CCN(C(=O)C2CC2)CC1	21.8	32.2	-41.5	x	x	x
O=C(c1ccccc1)N1C[C@@H]2[C@H](c3ccccc31)[C@@H](CO)N2C(=O)CN1CCOCC1	-3.5	-12.7	4.0	x	0.0[16.7 µM]	3.5
C/C=C/c1ccc(C2[C@@H]3CN(C(=O)Nc4ccc(C(F)(F)F)cc4)C[C@H]2N3)cc1 (stereo partly drawn)	u	-6.8	190.1*!	x	x	x
COc1ccc2[nH]c(=O)c(CN(C)C(=O)COc3ccccc3)cc2c1	x	x	x	x	0.5	72.2*
Cc1c(NC(=O)c2cccc(NC(=O)COc3ccccc3C#N)c2)c(=O)n(-c2ccccc2)n1C	u	65.1*	-9.1	59.6*	x	x
C[C@H]1CN([C@@H](C)CO)C(=O)CCCn2nncc2CO[C@@H]1CN(C)Cc1ccccc1	-2.1	-2.0	2.1	5.1	-1.5	5.3
COc1ccc2c3c([nH]c2c1)[C@H](CO)N(CC1CC1)CC31CCN(Cc2ccccc2F)CC1	7.9	x	-24.0	x	x	x
COC(=O)C(NC(=O)C(CC(C)C)NC(=O)C1CCC(C)CC1)C(C)C (stereo not drawn)	x	9.9	x	-8.8	2.0	-16.1
CCC/C=C/c1ccc(CN2C(C(C)C)C(=O)N(Cc3cn(CC4CCCCC4)nn3)CCS2(=O)=O)cc1 (stereo not drawn)	2.6	29.9	-9.6	68.2*	-5.5	0.7
C/C(=N\NC(=O)c1ccc(F)cc1)c1ccccn1	-30.8	62.5*	23.2	-14.3	x	x
CCCCn1nc(C(=O)Nc2cc(C(F)(F)F)ccc2N2CCOCC2)ccc1=O	14.2	93.4*	-27.3	27.2	12.5	7.5
N#Cc1cnn2c(C(F)(F)F)cc(-c3ccccc3)nc12	-2.2	-5.0	44.1*	11.2	x	-5.1
O=C(Nc1nnc(C2CC2)s1)c1cc(-c2ccccc2)nn1-c1ccccc1	x	x	x	x	-2.2	77.9*
CN(C)C(=O)C[C@@H]1C=C[C@@H](NC(=O)C2CC2)[C@@H](CO)O1	-7.1	x	10.9	8.9[16.7 µM]	x	2.5
COCC(=O)N(C)C[C@H]1Oc2ncc(C#Cc3ccc(F)cc3)cc2C(=O)N([C@H](C)CO)C[C@H]1C	-0.1	x	0.3	-1.8[16.7 µM]	-7.9[16.7 µM]	2.3
CNC[C@H](O)c1cccc(O)c1	-0.6	3.6	-29.6	26.8	3.0	6.2
Cc1sc2ncnc(N3CCC(C(=O)N(C)CC(=O)Nc4cccc(F)c4)CC3)c2c1C	9.7	-3.8	-36.0	23.5	-8.2	-5.1
COc1ccccc1CN1[C@@H](CO)[C@@H]2c3ccccc3N(C(=O)C3CCCCC3)C[C@@H]21	21.8	20.4	-20.3	x	0.0[16.7 µM]	25.1
Cc1[nH]c2ccc(C(=O)N3CCN(c4ccccc4Cl)CC3)cc2c1C	x	8.2	-13.8	2.0	x	61.0
CC(C)[C@H]1C(=O)N[C@H](c2ccccc2)CC=CC[C@@H](C)Oc2ccccc2C(=O)N1C (mixture of isomers)	x	x	-14.6	x	x	x
SMILES	EWS-Fli block	PAX8 inh HTS	INS-1E GSIS act	Env fusion inh	miR122 inh	C2C12 statin
CN1CCN(C(=O)C[C@H]2C[C@H]3c4cc(NC(=O)CC5CC5)ccc4O[C@H]3[C@@H](CO)O2)CC1	-3.7	x	7.3	x	8.4[16.7 µM]	-0.1
O=S(=O)(Nc1cc(Sc2cccc3cccnc23)c(O)c2ccccc12)c1ccccc1	6.2	105.2*	x	x	x	x
COc1ccc(CN(C)C[C@@H]2OCCCC[C@@H](C)Oc3ccc(NC(=O)NC(C)C)cc3C(=O)N([C@@H](C)CO)C[C@H]2C)cc1	-0.3	-0.7	-2.1	3.2[16.7 µM]	0.2[16.7 µM]	16.7
Cn1nnnc1Sc1ncnc2scc(-c3ccc(C#N)cc3)c12	21.3	72.1*	7.1	-270.0	-8.3	40.6
CN(C)c1ccc2c(c1)[C@H]1C[C@H](CC(=O)NCc3ccccc3)O[C@H](CO)[C@H]1O2	0.0	-3.4	-0.6	28.7[16.7 µM]	8.2[16.7 µM]	0.5
CCOc1ncccc1C(=O)OCc1ccc(C#N)cc1	x	-9.4	54.7*	-116.6	x	x
C[C@@H]1CN([C@@H](C)CO)C(=O)c2cc(NC(=O)Nc3ccc(C(F)(F)F)cc3)ccc2O[C@@H](C)CCCCO[C@H]1CN(C)CC1CCCCC1	46.6	-2.3	-11.3	9.7[16.7 µM]	3.7[16.7 µM]	x
CCOC(=O)[C@]12CCC=C1N(Cc1ccc(Cl)cc1Cl)C(=O)[C@H](CC(=O)N1CCN(C(=O)c3ccco3)CC1)C2	-4.3	78.9*	x	-8.8	x	x
O=C(Nc1ccccc1)C1=C[C@H](c2ccccc2)C[C@H](OCCCCO)O1	-109.4	-130.5	x	-55.6	6.8	0.2
C[n+]1c2n(c3ccccc31)N=C(c1cc(C(C)(C)C)c(O)c(C(C)(C)C)c1)CS2	47.2	92.4*	301.2*	u	2.0	x
O=S(=O)(Nc1cccc(-c2cn3cccnc3n2)c1)c1ccc(F)cc1	-20.5	77.1*	-4.2	x	2.3	x
O=S(=O)(/N=C(/Nc1ccc(Cl)c(S(=O)(=O)N2CCOCC2)c1)c1ccc(F)cc1)c1ccccc1	x	9.9	-4.2	8.0	120.8*	-15.5
C[C@H](CO)N1C[C@H](C)[C@H](CN(C)CC2CCCCC2)OCCCC[C@H](C)Oc2ccc(NC(=O)Nc3ccc(C(F)(F)F)cc3)cc2C1=O	-11.7	68.3*	5.1	24.0[16.7 µM]	-21.6[16.7 µM]	x
CCSc1nc(C2CC2)cc(-c2ccco2)c1C#N	x	x	x	x	-8.9	99.8*
COc1ccc(CC(N)c2csc(NC(=O)Nc3ccccc3Cc3ccccc3)n2)cc1 (stereo not drawn)	57.6*	24.2	-16.6	98.5*	7.3	0.4
